Inconclusive results are not listed. Activity calls are given as the source filed them. Unless noted, calls come from the whole dose curve; as a rule, active = well fitted curve in the direction sought with a large enough effect; inconclusive = small, poorly fitted or top-dose-only effect, or another doubt; inactive = no such curve, though single readings can be large; an effect the other way counts as inactive or inconclusive.
Legend:
[1] = qHTS profiling of the MIPE4 collection as inhibitors of Plasmodium falciparum (DD2) proliferation (AID 743345; call rule not given here); details: P. falciparum Dd2 in erythrocytes, SYBR Green DNA, 72 h; at 28.5 µM (top of the series) unless noted
How it was run: (§1)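 Erythrocytes infected with P. falciparum (0.3% parasitemia, 2.5% hematocrit) incubated with compounds 72 h at 37 C, 5% CO2. Lysis with saponin/Triton buffer containing SYBR Green I, overnight at room temperature in the dark; DNA fluorescence (485/535 nm) normalised to 0.29 uM artemisinin and DMSO.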

[2] = qHTS profiling of the MIPE4 collection as inhibitors of Plasmodium falciparum (DD2) proliferation (Rep 2) (AID 743346; call rule not given here); details: P. falciparum Dd2 in erythrocytes, SYBR Green DNA, 72 h; at 28.5 µM (top of the series) unless noted
How it was run: as §1

[3] = qHTS profiling of the MIPE4 collection as inhibitors of Plasmodium falciparum (HB3) proliferation (AID 743347; call rule not given here;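 note: plate controls were DMSO vehicle wells for no effect and artemisinin wells for full effect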); details: P. falciparum HB3 in erythrocytes, SYBR Green DNA, 72 h; at 28.5 µM (top of the series) unless noted
How it was run: as §1

[4] = High-throughput drug toxicity screening in the BPDCN cell line Gen2.2 (AID 1224824; call rule not given here;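 note: cells exposed to compounds for 48 h before reading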); details: Gen2.2 BPDCN cells; at 45.8 µM (top of the series) unless noted
How it was run: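 CellTiter-Glo luminescence after 48 h compound exposure of Gen2.2 cells; percent activity set with DMSO as 100% and bortezomib (9.2 uM final) as 0%. Cells seeded at 500 per well, RPMI + 10% FBS, 37 °C.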

[5] = High-throughput drug toxicity screening in the BPDCN cell line Cal-1 (AID 1224825; call rule not given here); details: Cal-1 BPDCN cell viability, qHTS; at 45.8 µM (top of the series) unless noted
How it was run: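 500 Cal-1 cells/well, RPMI + glutamine + 10% FBS (phenol red-free); cpd added by pin tool; 48 h, 37C, 5% CO2; CTG 15 min RT, lumi read. Normalised: DMSO 100%, bortezomib 9.2 uM 0%.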

[6] = qHTS assay for measurement of the activity of small molecule inhibitors on Zika virus induced Caspase-3 activity in human iPSC derived neural progenitor cells (hNPCs) (AID 1224857); note: % of control where 0% means no effect; nearly all actives have a fitted effect of over 65% in size
How it was run: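 Human iPSC-derived neural progenitor cells pretreated 1 hr with compounds, then infected with Zika virus (2 FFU/cell) for 6 hours at 37 C. Caspase-3/7 measured by Caspase-Glo luminescence; % inhibition calculated from induction scaled to uninfected (0%) and infected (100%) wells.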

[7] = qHTS assay for measurement of the activity of small molecule inhibitors on Zika virus induced Caspase-3 activity in human astrocytoma cells (AID 1224859);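 note: plate controls were ZIKV-infected untreated cells for no effect and uninfected cells for full effect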
How it was run: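 SNB-19 astrocytoma cells, 250/well, pretreated 1 h with compounds, then Zika virus at 2 FFU/cell for 6 h at 37 C; Caspase-Glo 3/7 luminescence after 30 min; percent inhibition normalised to uninfected and infected controls.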

[8] = qHTS Screen of the MIPE 4.0 Collection Against Ewings Sarcoma (RDES) (AID 1259252); note: nearly all actives have a fitted effect of over 35% in size; note: potency is the fitted concentration of half-maximal effect
How it was run: (§2)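 Cells plated in serum-containing RPMI (5% FBS) and treated with compound dilutions for 48 h. Readout luminescent viability; normalization relied on vehicle (no inhibition) and media-only columns (full inhibition).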

[9] = qHTS Screen of the MIPE 4.0 Collection Against Ewings Sarcoma (TC71) (AID 1259253); note: nearly all actives have a fitted effect of over 40% in size; note: potency is the fitted concentration of half-maximal effect
How it was run: as §2

[10] = qHTS Screen of the MIPE 4.0 Collection Against Ewings Sarcoma (EW8) (AID 1259255); note: nearly all actives have a fitted effect of over 35% in size; note: potency is the fitted concentration of half-maximal effect;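 for viability: 100% = DMSO-treated cells and 0% = medium-only wells without cells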
How it was run: as §2

[11] = qHTS Screen of the MIPE 4.0 Collection Against Ewings Sarcoma (TC32) (AID 1259256); note: nearly all actives have a fitted effect of over 45% in size; note: potency is the fitted concentration of half-maximal effect
How it was run: as §2

[12] = qHTS assay to identify small molecule inhibitors of chordoma cells - UCH-1 (AID 1259355); note: nearly all actives have a fitted effect of over 55% in size; note: potency is the fitted concentration of half-maximal effect
How it was run: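 Seed 800 cells per well; incubate overnight at 37 C, 5% CO2. Add test compounds (15 concentrations), then the auranofin–topoisomerase-agent combination. Incubate 48hr, add CellTiter-Glo, wait 30min, read luminescence.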

[13] = qHTS assay to identify small molecule inhibitors of chordoma cells - UCH-2 (AID 1259356); note: % is set by controls: 0 for no effect and ±100 for the full control effect
[14] = qHTS profiling of the MIPE4 collection as inhibitors of Plasmodium falciparum (3D7) proliferation (AID 743344; call rule not given here;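 note: scaled between DMSO vehicle wells and 0.29 µM artemisinin as full inhibition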); details: P. falciparum 3D7 in erythrocytes, SYBR Green DNA fluorescence, 72 h; at 28.5 µM (top of the series) unless noted
How it was run: as §1

Compound | parasite growth remaining, % of DMSO control (lower = more inhibition) [1] | parasite growth, % of control (lower = inhibition) [2] | growth, % of control [3] | cell viability, % of control (lower = more cytotoxic) [4] | viability (% of control) [5] | Potency [6] | Potency [7] | Potency [8] | Potency [9] | Potency [10] | Potency [11] | Potency [12] | Potency [13] | parasite growth, % of DMSO control [14]
CC(C)(Sc1cc(C(C)(C)C)c(O)c(C(C)(C)C)c1)Sc1cc(C(C)(C)C)c(O)c(C(C)(C)C)c1 | 26.6% | 24.6% | 19.1% | 48.3% | 45.2% | inactive | inactive | 2.96 µM (active) | 20.9 µM (active) | inactive | 9.35 µM (active) | inactive | inactive | –
Cc1onc(-c2ccccc2Cl)c1C(=O)N[C@@H]1C(=O)N2[C@@H]1SC(C)(C)[C@@H]2C(=O)O | 94.6% | 79% | 108% | 168% | 97.4% | inactive | inactive | inactive | inactive | inactive | inactive | inactive | inactive | –
C[C@@H]1C[C@H]2[C@@H]3CCC4=CC(=O)C=C[C@]4(C)[C@@]3(Cl)[C@@H](O)C[C@]2(C)[C@@]1(OC(=O)c1ccco1)C(=O)CCl | 7.88% | 10.6% | 6.95% | 4.47% | 6.87% | inactive | inactive | 3.72 µM (active) | 4.69 µM (active) | 11.8 µM (active) | 11.8 µM (active) | inactive | inactive | –
COC(=O)Nc1nc2ccc(Sc3ccccc3)cc2[nH]1 | 99.3% | 18.7% | 102% | 61% | 18.7% | inactive | inactive | 1.66 µM (active) | 1.66 µM (active) | 1.32 µM (active) | 1.18 µM (active) | – | inactive | –
CCOc1cc(N)c(Cl)cc1C(=O)NCC1CN(Cc2ccc(F)cc2)CCO1 (centres undefined) | 101% | 178% | 99% | 376% | 98.6% | inactive | inactive | inactive | inactive | inactive | inactive | – | inactive | –
Nc1[nH]c(=O)ncc1F | 104% | 158% | 699% | 87.4% | 22.3% | inactive | inactive | inactive | 18.7 µM (active) | inactive | 13.2 µM (active) | inactive | inactive | –
C[C@@H]1CN(c2c(F)c(N)c3c(=O)c(C(=O)O)cn(C4CC4)c3c2F)C[C@H](C)N1 | 83% [at 9.64 µM] | 34.1% [at 9.64 µM] | 72.3% [at 9.64 µM] | 89.9% [at 23.2 µM] | 107% [at 23.2 µM] | inactive | inactive | inactive | inactive | inactive | inactive | inactive | inactive | –
C1CCC(C(CC2CCCCN2)C2CCCCC2)CC1 (centres undefined) | 7.9% | 7.73% | 1.94% | 7.33% | 5.18% | inactive | inactive | 23.5 µM (active) | 13.2 µM (active) | 13.2 µM (active) | 16.6 µM (active) | 31.6 µM (active) | – | 6.92%
CC(=O)[C@H]1CC[C@H]2[C@@H]3CC=C4C[C@@H](O)CC[C@]4(C)[C@H]3CC[C@]12C | 88.9% | 85.3% | 65.7% | 106% | 107% | inactive | inactive | inactive | inactive | inactive | inactive | – | inactive | –

Source: PubChem BioAssay (NCATS)
